High-throughput results: PubChem BioAssay, Broad Institute
Casp6 inh: human caspase-6 inhibitors, primary screen, biochemical, VEID-R110 fluorescence, single point, set 2; P55212; purified caspase-6, Z-VEID-R110 cleavage fluorescence; inhibition, % at 12.5 µM; actives 0.53% (n = 350,000);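 active means mean inhibition across replicates at least about 35%, with every replicate also reaching that limit, limit read from the data; inconclusive means only one of the two criteria met; inactive means neither criterion met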
RAD52 anneal inh: RAD52 DNA annealing inhibitors, primary screen, biochemical, FRET, single point, set 2; recombinant RAD52 DNA annealing, FRET fluorescence; inhibition, % at 18.7 µM; actives 0.46% (n = 360,000); AID 651710, 2012;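 active means every replicate showing at least 50% inhibition; inconclusive means mean inhibition at least 50% but not in every replicate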
Ecoli rRNA inh: reduced GFP signal of wild-type E. coli, primary screen, bacterial rRNA inhibitor project, GFP/RFP fluorescence, OD600, single point; E. coli WT GFP vs humanized-ribosome RFP mutants, 24 h; active compounds read low; DMSO median 0, no signal -100; GFP signal change (wild-type ribosome), % (no concentration beside the values); actives 1.6% (n = 350,000);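 active means significant combined selectivity score with lowered wild-type GFP, culture density cut under 30%, mutant RFP and density less affected; inactive means any of these conditions unmet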
NSD2 inh: NSD2 histone methyltransferase inhibitors, primary screen, biochemical, AlphaScreen, single concentration, set 2; Histone-lysine N-methyltransferase NSD2 (Homo sapiens), O96028; NSD2 peptide methylation, 120 min; inhibition, % at 12.5 µM; actives 0.54% (n = 310,000); in the data active means inhibition above about 50%
MLL AF4-AF9 inh: inhibitors of AF4 peptide binding to AF9, primary screen, biochemical, AlphaScreen, biotin-AF4 peptide, FLAG-AF9, single point. inhibition, % at 10 µM. actives 0.47% (n = 350,000). Protein AF-9 (Homo sapiens), P42568;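 active means every replicate reaching a set inhibition limit, whatever the replicate mean, cut at about 25% in these data; inconclusive means mean inhibition reaches that limit but some replicates miss it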
Target sequence (P42568 whole entry, looked up): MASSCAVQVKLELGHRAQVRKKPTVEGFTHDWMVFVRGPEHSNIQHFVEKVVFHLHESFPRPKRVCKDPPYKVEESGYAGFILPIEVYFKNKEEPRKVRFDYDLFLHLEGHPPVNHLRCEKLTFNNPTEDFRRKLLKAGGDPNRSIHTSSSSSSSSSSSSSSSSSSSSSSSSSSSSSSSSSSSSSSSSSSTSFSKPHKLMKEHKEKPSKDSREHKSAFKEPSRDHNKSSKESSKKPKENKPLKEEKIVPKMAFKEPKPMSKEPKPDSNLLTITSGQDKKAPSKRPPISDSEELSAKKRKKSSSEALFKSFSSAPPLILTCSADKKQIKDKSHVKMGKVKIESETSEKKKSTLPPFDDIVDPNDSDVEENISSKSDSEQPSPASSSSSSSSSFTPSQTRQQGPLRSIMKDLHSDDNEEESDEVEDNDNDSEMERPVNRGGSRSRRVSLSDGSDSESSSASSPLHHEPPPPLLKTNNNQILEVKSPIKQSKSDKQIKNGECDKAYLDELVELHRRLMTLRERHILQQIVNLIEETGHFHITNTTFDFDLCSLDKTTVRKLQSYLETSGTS
AID977621: growth inhibition of wild-type GFP E. coli, dose response, H69 mutant RFP, cherry-pick | 1,900 tested, under 10 active | E. coli wild-type GFP strain growth, fluorescence, 24 h | shares compounds with Ecoli rRNA inh | AID 977621, 2014 | activity change, negative = inhibition at 50 µM;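 active means Wild-type ribosome reporter drop at least double the humanized mutant ribosome reporter drop, growth loss under a set limit; inconclusive means no clear call, values can overlap the other calls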;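 further: wild-type GFP and H69 mutant RFP strains grown together 50/50 in each well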
AID977628: E. coli growth inhibition, wild-type GFP versus h24 humanized RFP strain, dose response, h24 mutant RFP vs wild-type GFP, cherry-pick. shares compounds with Ecoli rRNA inh. E. coli WT GFP strain growth, fluorescence, 24 h. activity change, negative = inhibition at 50 µM. 1,900 tested, under 10 active;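 active means compound lowering the normal-ribosome reporter at least twice as much as the humanized-ribosome reporter, growth loss under a set limit; inconclusive means no clear call, values can overlap the other calls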;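 further: wild-type GFP and h24 humanized RFP strains co-cultured 1 to 1 per well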
Of the large screens only hits and unclear results are named; the others gave an inactive call (follow-up assays come after a bar, where shown). Rows were chosen to be rich in hits. Some 2.5% of all compounds tested hit in one or more screens of this group.

COc1ccc(OC)c(-c2nn(-c3ccccc3)cc2C(=O)N2CCc3ccccc3C2)c1	Ecoli rRNA inh -16 | AID977621 inactive
Fc1ccc(Br)cc1SCCc1ccncc1	Ecoli rRNA inh -25 | AID977621 inactive | AID977628 inactive
Cc1cc(C)c(OCCN(C)Cc2ccccc2)c(Br)c1	Ecoli rRNA inh -23 | AID977621 inactive | AID977628 inactive
Fc1ccc(F)c(CN2[C@@H]3CNC[C@H]2C3c2ccc(-c3ccccc3)cc2)c1 (some centres undefined)	none (no result: NSD2 inh)
CC(=O)N1[C@@H]2c3cccc(=O)n3C[C@H]1[C@H](CO)[C@H]2C(=O)N[C@@H](C)c1ccccc1	none (no result: NSD2 inh)
CCOC(=O)C1(CCCc2ccccc2)CCN(C(=O)CCn2cncn2)CC1	Ecoli rRNA inh -20.1 | AID977621 inactive | AID977628 inactive
C[C@H]1CCCCO[C@@H](CN(C)S(=O)(=O)c2ccc(F)cc2)[C@@H](C)CN([C@@H](C)CO)C(=O)c2cc(NC(=O)Nc3ccccc3)ccc2O1	none (no result: Casp6 inh, RAD52 anneal inh, NSD2 inh, MLL AF4-AF9 inh)
CC1Cc2cc(-c3csc(NC(=O)Cc4ccccc4)n3)ccc2N1S(C)(=O)=O (centres undefined)	Ecoli rRNA inh -26 | AID977621 inactive | AID977628 inactive
O=S(=O)(c1ccc(Cl)cc1)N1CCN=C1SCc1cccc(Cl)c1	Ecoli rRNA inh -23 | AID977621 inactive
COCC(=O)Nc1ccc2c(c1)OC[C@@H](C)N(Cc1ccccc1OC)C[C@@H](C)[C@@H](OC)CN(C)C2=O	none (no result: Casp6 inh, RAD52 anneal inh, NSD2 inh, MLL AF4-AF9 inh)
Cn1cc(CN(CCO)Cc2cccs2)c(-c2cccc(Cl)c2)n1	Ecoli rRNA inh -31 | AID977621 inactive | AID977628 inactive
CC(=O)OC(COc1cccc(C)c1)Cn1cnc2ccccc21 (centres undefined)	Ecoli rRNA inh -37 | AID977621 inactive | AID977628 inconclusive
O=S1(=O)N[C@H](Cc2ccccc2)COc2cc(N3CCSCC3)ccc21	Ecoli rRNA inh -16 (no result: NSD2 inh) | AID977621 inactive | AID977628 inactive
COc1ccc(C(=O)Cn2c(C)nc([N+](=O)[O-])c2Br)cc1	Ecoli rRNA inh -35 | AID977628 inactive
O=C(CSc1nc2ccccc2[nH]1)Nc1nc(-c2cccc(Br)c2)cs1	none
Cc1nn(CC(=O)c2ccc(Br)s2)c(C)c1[N+](=O)[O-]	Ecoli rRNA inh -21 (no result: MLL AF4-AF9 inh) | AID977621 inactive | AID977628 inactive
COc1cccc(CNC(=O)C[C@H]2CC[C@@H](NC(=O)C3CC3)[C@@H](CO)O2)c1	none (no result: NSD2 inh)
O=S(=O)(Nc1ccc(-c2cnco2)cc1)c1ccccc1	Ecoli rRNA inh -25 (no result: MLL AF4-AF9 inh) | AID977621 inactive
COc1ccc(C(=O)Nc2nc3ccc(OC)cc3s2)cc1	Ecoli rRNA inh -31.6 | AID977628 inconclusive
CC(=O)Nc1cccc(NC(=O)c2c(-c3c(Cl)cccc3Cl)noc2C)c1	Ecoli rRNA inh -17 | AID977621 inactive | AID977628 inactive
Cc1ccc(NCC(=O)c2ccc(C)cc2)cc1	Ecoli rRNA inh -18.0 | AID977621 inactive | AID977628 inactive
COC(=O)c1cccc(NC(=S)Nc2ccccc2Cl)c1	none
Cc1cc(C(=O)OCC(=O)NC2CCCCC2C)c2ccccc2n1 (centres undefined)	none
COc1ccc(CNC(=O)C[C@H]2CC[C@H]3[C@H](COc4ccc(NC(=O)C(C)C)cc4C(=O)N3C)O2)cc1	none (no result: Casp6 inh, RAD52 anneal inh, NSD2 inh, MLL AF4-AF9 inh)
COc1cc(/C=C/C(=O)OCC(=O)NC(=O)NC(C)(C)C)ccc1O	none
C[C@@H]1CN([C@@H](C)CO)C(=O)c2cc(NC(=O)CCCN(C)C)ccc2O[C@@H]1CN(C)Cc1ccc(C(F)(F)F)cc1	none (no result: NSD2 inh)
COc1ccccc1Cc1c(-c2ccc(F)cc2)nc2ccc(Br)cn12	Ecoli rRNA inh -23.6 (no result: NSD2 inh) | AID977621 inactive | AID977628 inactive
O=c1[nH]c(SCCOc2ccccc2F)nc2ccccc12	none
COc1ccc(C(=O)COc2ccc(F)cc2)c(O)c1	Ecoli rRNA inh -21.4 | AID977621 inactive | AID977628 inactive
COc1ccccc1C(=O)Nc1cccc2cccnc12	Ecoli rRNA inh -30.1 | AID977621 inactive
O=C(Nc1ccc2nc(-c3cccnc3)[nH]c2c1)c1ccco1	Ecoli rRNA inh -31 (no result: NSD2 inh) | AID977621 inactive
Cc1cc(C)nc(SCC(=O)c2ccc(O)c(O)c2)n1	none (no result: NSD2 inh)
O=C(Nc1ccc(Cl)c(Cl)c1)c1ccc(Cl)c(Cl)c1	Ecoli rRNA inh -17.1 | AID977621 inactive | AID977628 inactive
COc1ccc(-c2csc(NC(=O)c3ccccc3S(C)(=O)=O)n2)cc1	Ecoli rRNA inh -35.9 | AID977621 inactive | AID977628 inconclusive
C[C@H](CO)N1C[C@H](C)[C@H](CN(C)C(=O)Nc2ccc(C(F)(F)F)cc2)OCCCC[C@H](C)Oc2ccc(NC(=O)c3ccncc3)cc2C1=O	none (no result: NSD2 inh)
CN(c1ncc(C(F)(F)F)cc1Cl)n1cc(C(=O)O)c2ccccc2c1=O	none (no result: Casp6 inh, RAD52 anneal inh, Ecoli rRNA inh, MLL AF4-AF9 inh)
COc1ccccc1C(=O)COC(=O)c1cccs1	Ecoli rRNA inh -24 | AID977621 inactive | AID977628 inactive
CS(=O)(=O)c1ccc(Cl)c(NC(=O)CSc2nncn2-c2ccccc2)c1	Ecoli rRNA inh -22 | AID977621 inactive | AID977628 inactive
CCCCn1c(NCc2ccncc2)nc2ccccc21	none
O=C(CN1C(=O)c2ccccc2C1=O)Nc1cccc(Cl)c1	none
CCc1ccc(CN2CCCC(CNS(=O)(=O)c3ccc(OC)cc3)C2)cc1 (centres undefined)	Ecoli rRNA inh -22 | AID977621 inactive | AID977628 inconclusive
C(=C/c1nccc2c1[nH]c1ccccc12)/c1ccc2c(c1)OCO2	Ecoli rRNA inh -37 | AID977621 inactive | AID977628 inactive
COc1ccc(NC(=O)Nc2ccc3c(c2)C(=O)N([C@@H](C)CO)C[C@@H](C)[C@H](CN(C)C(=O)Nc2c(C)noc2C)OCCCC[C@@H](C)O3)cc1	none (no result: NSD2 inh)
C[C@@H]1CN(C)C(=O)Cc2cc(N(C)C)ccc2O[C@@H]1CN(C)S(C)(=O)=O	none (no result: Casp6 inh, RAD52 anneal inh, NSD2 inh, MLL AF4-AF9 inh)
O=Cc1ccc(-c2nc3ccccc3s2)o1	none
COCC#Cc1cnc2c(c1)C(=O)N([C@@H](C)CO)C[C@@H](C)[C@@H](CN(C)C(=O)Nc1cc(F)ccc1F)O2	none (no result: Casp6 inh, RAD52 anneal inh, NSD2 inh)
Cc1noc(C)c1S(=O)(=O)N(C)C[C@@H]1Oc2ccc(NS(=O)(=O)c3ccccc3)cc2CC(=O)N([C@H](C)CO)C[C@@H]1C	none (no result: NSD2 inh)
N=C1/C(=C\c2ccc(SCc3ccccc3)o2)C(=O)N=C2SC(CC(=O)N3CCOCC3)=NN12	none (no result: MLL AF4-AF9 inh)
